# According to PubChem BioAssay (NCATS):
# Records with an inconclusive call do not appear. Entries that show only a call come without a potency. Values without a mark were called inactive. Calls of active or inactive are those of the source. Unless noted, the call rests on the fitted dose curve; in most records, active means well fitted curve in the direction sought with a large enough effect; inconclusive means small, poorly fitted or top-dose-only effect, or another doubt; inactive means no such curve, though single readings can be large; an effect the other way counts as inactive or inconclusive.
# Key:
# [1] = biological target: Aldehyde dehydrogenase, mitochondrial (Homo sapiens) (UniProt P05091); experiment: qHTS for Inhibitors of the Aldehyde Dehydrogenase Family (ALDH2) Confirmatory screens (AID 2061303; active means well fitted inhibition curve with a large enough effect; title and protocol of this record describe different tests; further: nearly all actives have a fitted effect of over 45% in size; further: potency means the concentration at half of the fitted maximal effect)
# [2] = biological target: Aldehyde dehydrogenase, mitochondrial (Homo sapiens) (UniProt P05091); experiment: qHTS for Inhibitors of the Aldehyde Dehydrogenase Family (ALDH2) Primary screen (AID 2061308); further: nearly all actives have a fitted effect of over 55% in size; further: potency means the concentration at half of the fitted maximal effect
# [3] = biological target: Retinal dehydrogenase 2 (Homo sapiens) (UniProt O94788); experiment: qHTS for Inhibitors of the Aldehyde Dehydrogenase Family (ALDH1A2) Confirmation screens (AID 2061314); further: nearly all actives have a fitted effect of over 65% in size; further: potency means the concentration at half of the fitted maximal effect
# [4] = biological target: Retinaldehyde dehydrogenase 3 (Homo sapiens) (UniProt P47895); experiment: qHTS for Inhibitors of the Aldehyde Dehydrogenase Family (ALDH1A3) Primary screen (AID 2061315); further: potency means the concentration at half of the fitted maximal effect
# [5] = biological target: Retinaldehyde dehydrogenase 3 (Homo sapiens) (UniProt P47895); experiment: qHTS for Inhibitors of the Aldehyde Dehydrogenase Family (ALDH1A3) Confirmatory screens (AID 2061311); further: nearly all actives have a fitted effect of over 60% in size; further: potency means the concentration at half of the fitted maximal effect
# [6] = biological target: Aldehyde dehydrogenase 1A1 (Homo sapiens) (UniProt P00352); experiment: qHTS for Inhibitors of the Aldehyde Dehydrogenase Family (ALDH1A1) Confirmatory screens (AID 2061316); further: nearly all actives have a fitted effect of over 65% in size; further: potency means the concentration at half of the fitted maximal effect
# [7] = biological target: Retinaldehyde dehydrogenase 3 (Homo sapiens) (UniProt P47895); experiment: qHTS for Inhibitors of the Aldehyde Dehydrogenase Family (ALDH1A3) Validation screen (AID 2061312); further: nearly all actives have a fitted effect of over 45% in size
# [8] = qHTS for Inhibitors of the Aldehyde Dehydrogenase Family (ALDH1A2, ALDH1A3, ALDH2, ALDH3A1) (AID 2061307); further: test system not described further here; potency means the concentration at half of the fitted maximal effect; nearly all actives have a fitted effect of over 50% in size
# [9] = BET inhibitor-based combinations targeting novel dependencies in MECOM-rearranged (r) AML: SET-2 cell line (AID 2202231); settings: SET-2 AML cells viability, CellTiter-Glo luminescence, 48 h; viability: stronger effect = lower value, concentration not given here; further: potency means the concentration at half of the fitted maximal effect; nearly all actives have a fitted effect of over 35% in size
# Summary of the method: (§1)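 Each compound was tested at eleven concentrations on cells seeded at 500/well. After two days' incubation, ATP-based luminescence reported viability; responses relative to DMSO and blank wells yielded AUC and cell-line-centred Z-AUC.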
# [10] = BET inhibitor-based combinations targeting novel dependencies in MECOM-rearranged (r) AML: MV-4-11 cell line (AID 2202233); further: potency means the concentration at half of the fitted maximal effect; nearly all actives have a fitted effect of over 45% in size
# Summary of the method: (§2)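 First, 500 cells per well were seeded; next, drugs were pinned as 11-point doses; then plates sat 48 hr in the incubator; finally CellTiter-Glo was added and luminescence read, with AUC and Z-AUC computed.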
# [11] = BET inhibitor-based combinations targeting novel dependencies in MECOM-rearranged (r) AML: HNT-34 cell line (AID 2202234); further: potency means the concentration at half of the fitted maximal effect; nearly all actives have a fitted effect of over 35% in size
# Summary of the method: as §2
# [12] = BET inhibitor-based combinations targeting novel dependencies in MECOM-rearranged (r) AML: AML-191 cell line (AID 2202236; further: potency means the concentration at half of the fitted maximal effect; nearly all actives have a fitted effect of over 35% in size)
# Summary of the method: as §1
# [13] = BET inhibitor-based combinations targeting novel dependencies in MECOM-rearranged (r) AML: AML-194 cell line (AID 2202237; further: potency means the concentration at half of the fitted maximal effect; nearly all actives have a fitted effect of over 40% in size)
# Summary of the method: as §1
smiles,measurement,setting,value
Nc1ncc(-c2cccc(-c3nn4c(=O)cc(N5CCNCC5)nc4s3)c2)cn1,Potency,[1],14.2 µM (active)
same,Potency,[2],inactive
same,Potency,[3],11.3 µM (active)
same,Potency,[4],inactive
CC(=O)c1ccc(N2CCN(S(=O)(=O)c3ccc4c(c3)n(C)c(=O)n4C)CC2)cc1,Potency,[1],0.316 µM (active)
same,Potency,[2],inactive
same,Potency,[5],2.01 µM (active)
same,Potency,[6],inactive
Cc1noc(C)c1N[S+](=O)([O-])c1ccc(NC(=O)Cc2ccc(Cl)c(Cl)c2)cc1,Potency,[1],7.08 µM (active)
same,Potency,[2],inactive
same,Potency,[5],6.31 µM (active)
same,Potency,[4],inactive
O=S1(=O)CCN(Cc2cc(NCC3CCOCC3)c3[nH]c(-c4ccccc4)cc3c2)CC1,Potency,[1],inactive
same,Potency,[2],inactive
same,Potency,[5],11.3 µM (active)
same,Potency,[6],inactive
COc1ccc(C(=O)N(Cc2ccco2)Cc2cccs2)c(O)c1,Potency,[1],inactive
same,Potency,[2],inactive
same,Potency,[3],22.5 µM (active)
same,Potency,[4],inactive
same,Potency,[6],12.7 µM (active)
COc1cc(C(=O)O)ccc1OC1OC(CO)C(O)C(O)C1O (configuration not stated),Potency,[2],inactive
Cc1ccc2nc3sc(C(=O)NC4CCCC4)cc3cc2c1,Potency,[1],inactive
same,Potency,[2],inactive
same,Potency,[4],inactive
CN(C)CCn1cc(-c2ccc(F)cc2)c(-n2cccc2)n1,Potency,[2],inactive
same,Potency,[7],inactive
same,Potency,[4],inactive
O=C1c2ccccc2NC(c2ccc(-c3ccc(-c4ccccc4)cc3)o2)N1O (configuration not stated),Potency,[1],3.57 µM (active)
same,Potency,[2],1.58 µM (active)
same,Potency,[3],5.65 µM (active)
same,Potency,[4],inactive
same,Potency,[6],4 µM (active)
COc1ccc(C2Nc3ccccc3C(=O)N2Cc2ccccc2)cc1COc1ccc(F)cc1 (configuration not stated),Potency,[1],inactive
same,Potency,[2],inactive
same,Potency,[3],15.9 µM (active)
same,Potency,[4],inactive
same,Potency,[6],inactive
CCNC(=O)[C@H]1O[C@H](n2cnc3c(NCC(c4ccccc4)c4ccccc4)nc(C(=O)NCCNC(=O)NC4CCN(c5ccccn5)CC4)nc32)[C@H](O)[C@@H]1O,Potency,[2],inactive
same,Potency,[7],inactive
same,Potency,[4],inactive
C=C1C(O)CCC2(C)CC3(OC)OC(=O)C(C)=C3CC12 (configuration not stated),Potency,[1],inactive
same,Potency,[4],inactive
Cc1ccc(CNc2ccc(N3CCN(C(=O)OC(C)(C)C)CC3)cc2)cc1,Potency,[1],inactive
same,Potency,[2],inactive
same,Potency,[4],inactive
COc1cc(OC)c(NC(=O)c2ccc(Cc3cc4c(cc3C)C(C)(C)CCC4(C)C)o2)c(OC)c1,Potency,[2],inactive
same,Potency,[5],4 µM (active)
same,Potency,[3],5.65 µM (active)
same,Potency,[6],5.04 µM (active)
Cc1ccc(OCCn2c(CCNC(=O)c3cccc(N)c3)nc3ccccc32)cc1,Potency,[1],inactive
same,Potency,[2],inactive
same,Potency,[3],inactive
same,Potency,[4],inactive
same,Potency,[6],inactive
Cc1ccnc(NC(=S)N2CCN(c3cccc(Cl)c3Cl)CC2)c1,Potency,[1],11.3 µM (active)
same,Potency,[2],6.31 µM (active)
same,Potency,[3],14.2 µM (active)
same,Potency,[6],3.18 µM (active)
COc1cc(C[C@H]2C(=O)OC[C@@H]2Cc2ccc(OC)c(OC)c2)ccc1O,Potency,[8],0.251 µM (active)
same,Potency,[2],inactive
same,Potency,[4],inactive
N#Cc1nc2c(nc1C#N)-c1ccccc1C2=O,Potency,[1],10 µM (active)
same,Potency,[5],inactive
same,Potency,[6],inactive
O=C(COc1ccc(C(=O)c2ccccc2)cc1)NC1CCN(Cc2ccccc2)CC1,Potency,[2],inactive
same,Potency,[7],inactive
same,Potency,[4],inactive
Cc1c(C(=O)NCc2cccnc2)nn(-c2ccc(Cl)cc2Cl)c1-c1ccc(Cl)cc1,Potency,[2],inactive
same,Potency,[7],inactive
same,Potency,[4],inactive
Clc1nc(CN2CCOCC2)nc2sc3c(c12)CCCC3,Potency,[1],4 µM (active)
same,Potency,[2],inactive
same,Potency,[4],inactive
C=C[C@H]1C(O[C@@H]2O[C@H](CO)[C@@H](O)[C@H](O)[C@H]2O)OC=C2C(=O)N3CCc4c([nH]c5ccccc45)C3CC21 (some centres not stated),Potency,[2],inactive
CC(C)c1ccc(NC(=O)Cn2cnc3c2c(=O)n(C)c(=O)n3C)cc1,Potency,[2],inactive
same,Potency,[7],inactive
same,Potency,[4],inactive
c1cc(NCCc2c[nH]c3ccccc23)cc(Nc2ccncc2)c1,Potency,[1],25.1 µM (active)
same,Potency,[2],10 µM (active)
same,Potency,[4],inactive
same,Potency,[6],11.3 µM (active)
COc1ccnc(NC(=S)N2CCN(c3ccc(Cl)c(Cl)c3)CC2)c1,Potency,[1],4.47 µM (active)
same,Potency,[2],15.8 µM (active)
same,Potency,[3],3.57 µM (active)
same,Potency,[6],4 µM (active)
C[C@@H]1O[C@@H](O[C@H]2[C@H](O[C@H]3CO[C@@H](O[C@H]4CC[C@@]5(C)C(CC[C@]6(C)C5CC[C@]57OC[C@@]8(CC[C@](C)(CO)CC85)[C@H](O)C[C@]76C)C4(C)C)[C@H](O[C@@H]4O[C@H](CO)[C@@H](O)[C@H](O)[C@H]4O)[C@H]3O)O[C@H](CO)[C@@H](O)[C@@H]2O)[C@H](O)[C@H](O)[C@H]1O (some centres not stated),"activity change, negative = inhibition",[1],-29.1% [at 10 µM]
same,Potency,[2],inactive
same,"activity, negative = inhibition",[3],-8.29% [at 10 µM]
same,Potency,[4],inactive
same,"activity change, negative = inhibition",[6],-22.4% [at 10 µM]
OC[C@H]1O[C@@H](Oc2ccc(O)c3cccc(O)c23)[C@H](O)[C@@H](O)[C@@H]1O,Potency,[8],7.83 µM (active)
same,Potency,[5],0.985 µM (active)
same,Potency,[3],2.47 µM (active)
same,Potency,[4],1.78 µM (active)
Cc1ccc2nc3sc(C(=O)NC4CCCCC4)cc3cc2c1,Potency,[1],inactive
same,Potency,[2],inactive
same,Potency,[4],inactive
CN(C)C(=O)NC1(c2ccccc2)CCN(CCC[C@]2(c3ccc(Cl)c(Cl)c3)CCCN(C(=O)c3ccccc3)C2)CC1,Potency,[2],inactive
same,Potency,[7],inactive
same,Potency,[4],inactive
Cc1c(C(=O)OCC2CCCO2)[nH]c2c1C(=O)CCC2 (configuration not stated),Potency,[1],inactive
same,Potency,[2],inactive
same,Potency,[3],28.3 µM (active)
same,Potency,[4],inactive
same,Potency,[6],3.18 µM (active)
CCC[C@@]1(CCc2ccccc2)CC(O)=C([C@H](CC)c2cccc(NS(=O)(=O)c3ccc(C(F)(F)F)cn3)c2)C(=O)O1,Potency,[2],inactive
same,Potency,[7],inactive
same,Potency,[4],inactive
O=C(OCC#CCSc1nnc(-c2cccc3ccccc23)o1)C1CC1,Potency,[1],inactive
same,Potency,[2],inactive
same,Potency,[4],inactive
COc1ccc(CNC(=O)Nc2ncc([N+](=O)[O-])s2)cc1,Potency,[8],3.16 µM (active)
same,Potency,[2],inactive
same,Potency,[5],14.2 µM (active)
same,Potency,[3],12.7 µM (active)
same,Potency,[4],inactive
same,Potency,[9],26.3 µM (active)
same,Potency,[10],18.6 µM (active)
same,Potency,[11],20.9 µM (active)
same,Potency,[12],23.5 µM (active)
same,Potency,[13],26.3 µM (active)
